The list is not random: actives were taken first. Their share in the collection is about 12%.
USP17 block: blocks human USP17 ubiquitin-rhodamine cleavage | purified USP17, Ub-rhodamine cleavage fluorescence, 3 h | inhibition, % at 50 µM | 47,000 compounds, 6.5% hits | AID 1645855
USP28 block: blocks human USP28 ubiquitin-rhodamine cleavage; 47,000 compounds, 3% hits; purified USP28, Ub-rhodamine cleavage fluorescence, 30 min; Q96RU2; inhibition, % at 25 µM
OTUD3 block: inhibitors of human OTUD3 deubiquitinase; Q5T2D3; purified OTUD3, Ub-rhodamine fluorescence, 2 h; inhibition, % at 25 µM; 47,000 compounds, 0.7% hits
Target sequence (Q5T2D3 whole entry, looked up): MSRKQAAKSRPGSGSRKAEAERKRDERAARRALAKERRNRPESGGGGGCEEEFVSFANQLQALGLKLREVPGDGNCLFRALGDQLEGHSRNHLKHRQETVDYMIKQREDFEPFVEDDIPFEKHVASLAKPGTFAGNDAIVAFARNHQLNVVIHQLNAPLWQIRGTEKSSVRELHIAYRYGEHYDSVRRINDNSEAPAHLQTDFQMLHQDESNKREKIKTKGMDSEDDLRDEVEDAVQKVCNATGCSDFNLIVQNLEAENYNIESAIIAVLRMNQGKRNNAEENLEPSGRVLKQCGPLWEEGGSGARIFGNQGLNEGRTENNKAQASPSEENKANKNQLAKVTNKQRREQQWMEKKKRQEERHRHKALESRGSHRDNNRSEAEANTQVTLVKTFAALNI
USP30 inh: inhibitors of human USP30 deubiquitinase. Q70CQ3. inhibition, % at 25 µM. purified USP30, Ub-rhodamine cleavage fluorescence. 47,000 compounds, 5.3% hits
Active calls of the source: *; i = inactive; . = no result shown. No stated cut-off is given here; in the data, active means inhibition above about 30%; inactive means the rest.

SMILES | USP17 block | USP28 block | OTUD3 block | USP30 inh
COc1cc(NC(=O)c2cn3c(n2)CCCC3)cc(OC)c1 | -4 | -8 | -3 | -1
Cc1ccccc1C(=O)NCCn1cc(SCC(=O)N2CCOCC2)c2ccccc21 | -5 | 10 | 0 | 2
Cc1ccc2nc(CNc3cc(F)ccc3C)cc(=O)n2c1 | -12 | -5 | -7 | -56
Cc1nc(-c2ccc(C(=O)NCc3ccc(F)cc3)cc2)cs1 | 52* | 10 | 2 | 11
Cc1n[nH]c(C)c1CC(=O)NCc1nnc(-c2nccc3ccccc23)o1 | 40* | 13 | 10 | 34*
Cc1ccc2c(=O)c(C(=O)N3CCCC3)cn(CC(=O)NC3CCCCC3)c2n1 | 0 | -6 | -12 | -13
CN(Cc1ccccc1)c1ncc(C(=O)O)c(-c2ccncc2)n1 | -2 | -8 | 0 | -11
COCCN1C(=O)c2ccccc2C(C(=O)NCc2ccccc2OC)C12CCCC2 (stereo unspecified) | -11 | -6 | -13 | -16
Cn1c(SCc2c(F)cccc2Cl)nnc1-c1ccc2c(c1)OCCCO2 | 7 | 12 | 12 | 33*
Cc1ccnc(Nc2nc(C)c(C(=O)NC3CCCC3)s2)c1 | 31* | 3 | 3 | -10
CCC(C)NC(=O)[C@H](C)NC(=O)N1CCn2c1nc1ccccc12 (stereo partly specified) | 0 | 0 | -3 | 7
O=C(Cn1ncc2cc([N+](=O)[O-])ccc21)N1CCc2ccccc21 | -4 | -42 | -25 | -191
Cc1ccc(NS(=O)(=O)c2cc(NC(=O)CCOc3ccccc3C)ccc2C)c(C)c1 | 17 | 12 | 4 | 28
COc1ccc(CC(=O)N2CCc3nc(C(N)=O)sc3CC2)cc1 | 3 | 0 | 4 | -154
Cn1c(CCN2CCN(c3ccccn3)CC2)nc2cc(NC(=O)NC3CCCCC3)ccc21 | . | 3 | 0 | 10
Cn1c(SCCOc2ccc(Cl)cc2)nnc1-c1ccc2c(c1)OCCO2 | 18 | 27 | 20 | 54*
Cn1cnc(C(=O)N2CC3(CCN(C(=O)c4cscn4)C3)C2)c1 | 2 | 15 | 15 | 9
O=C(Nc1cccc(F)c1)Nc1cccc(-c2nnc(-c3ccccc3)o2)c1 | 89* | 72* | 22 | 91*
O=C(Oc1cccc(NC2=NS(=O)(=O)c3ccccc32)c1)c1ccc(S(=O)(=O)N2CCCCC2)cc1 | 52* | . | 0 | .
O=C(CSc1ncnc2c1oc1ccccc12)NCCc1ccccc1 | 64* | 15 | 12 | 36*
Cc1nn(-c2ccccc2)c(C)c1S(=O)(=O)Nc1cccnc1 | -71 | -9 | -10 | -13
O=C(Nc1ccc2[nH]c(=O)[nH]c2c1)c1cc2ccccc2o1 | 43* | -9 | -24 | -89
COc1ccccc1S(=O)(=O)N1CCc2nc3ccccc3n2CC1 | -6 | -7 | 0 | 4
N#Cc1ccc(NC(=O)COc2ccc3oc4ccccc4c3c2)cc1 | 45* | 3 | 1 | 2
O=C(NCc1ccccc1F)c1nc(-c2cnccn2)no1 | -1 | 6 | 5 | 9
SMILES | USP17 block | USP28 block | OTUD3 block | USP30 inh
O=C(CCNS(=O)(=O)c1ccc2c(c1)CCC(=O)N2)Nc1ccc(OC(F)(F)F)cc1 | -4 | -6 | -4 | -7
CCCn1cc(C(=O)N2CCC3(CC2)CC2(CO3)Nc3ccccc3-n3cccc32)c(C)n1 (stereo unspecified) | 67* | 10 | 7 | 5
COC(=O)c1ccc(NC(=O)c2cccc3c2SCCC3=O)cc1 | 36* | 13 | 1 | 4
CCc1ccc2[nH]c(=O)c(CN(CCc3ccc(OC)c(OC)c3)C(=O)Nc3ccccc3)cc2c1 | 44* | 23 | 1 | 54*
Cc1ccc(-c2noc(-c3ccc(N4CCC5(CC4)OCCO5)nc3)n2)cc1 | 1 | -5 | -3 | -1
Cc1ccc(Cn2ccc(NC(=O)c3cc(-c4ccco4)on3)n2)cc1 | 30* | -86 | 5 | -266
Cc1ccc(NC(=O)c2cn(-c3ccccc3)cn2)cc1F | -15 | -35 | -49 | -284
O=C(Cn1c(=O)n(Cc2ccccc2)c(=O)c2cc(Cl)ccc21)NCc1ccco1 | -10 | -5 | -2 | -38
CCOc1ccc(NC(=O)CS(=O)(=O)c2[nH]c(-c3cccc(OC)c3)nc2-c2ccccc2)cc1 | 13 | 19 | 17 | 18
COc1ccc(-c2cn3c(-c4ccccc4)c(-c4ccccc4)nc3n2-c2ccccc2)cc1 | 48* | 18 | 24 | 37*
O=C(CSc1nc2ccccc2n1S(=O)(=O)c1ccc(Br)cc1)Nc1ccc(Br)cc1F | 34* | 27 | 13 | 0
CC(=O)O[C@H]1C[C@@]2(C)[C@@H](C[C@@H](O)[C@H]3[C@@]4(C)CC[C@@H](O)[C@@H](C)C4CC[C@@]32C)/C1=C(/CCC=C(C)C)C(=O)O (stereo partly specified) | 13 | 15 | 18 | 22
Cc1ccnc(SCc2cc(=O)c(OC(=O)c3c(F)cccc3Cl)co2)n1 | 39* | 16 | 4 | 26
COc1ccc(CN2CC[C@@H]3[C@H]2C(=O)NC[C@H](CCC(=O)NCc2cccnc2)N3C)cc1 | -30 | 34* | 25 | 38*

Screening results as filed in PubChem BioAssay.
